Assay results taken from PubChem BioAssay AID1159580 (chemical genetic matrix, 2015).
Values joined by “and” are separate entries in the source; they are usually repeats but may differ in a detail not shown here. Equal values may be shown once. The campaign covered roughly 5,500 compounds. About 2,000 (36%) were called active. Not shown: some 18% with an inconclusive outcome. Cut-off read from the data, not from the text of the source: active = normalized growth mostly below about 0.91 (no sharp cut-off); inconclusive = no clear call, values can overlap the other calls; inactive = mostly above about 0.92. This is one part of the list.

Assay: chemical genetic growth profiling, strain panel (AID 1159580);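 note: tested at 20 µM; growth read once vehicle control cultures reached saturation at 30 °C; 1 = growth at the plate median or of vehicle wells; lower values mean less growth of the strain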
Conditions: S. cerevisiae deletion strains, growth OD

Measured: normalized growth

Oc1cc2c(cc1O)C1c3ccc(O)c(O)c3OCC1(O)C2 (centres undefined)
active: locus YDL134C, strain PPH21, hits give low values 0.832 | locus YDR162C, strain NBP2, hits give low values 0.821 | locus YHR129C, strain ARP1, hits give low values 0.912 | locus YJL187C, strain SWE1 (second series), hits give low values 0.856 | locus YLR342W, strain FKS1 (second series), hits give low values 0.696 | locus YML016C, strain PPZ1, hits give low values 0.86 | locus YMR058W, strain fet3, hits give low values 0.784 | locus YNL322C, strain KRE1, hits give low values 0.902
inactive: locus YAL021C, strain ccr4, hits give low values 1 | locus YAL030W, strain snc1, hits give low values 1.01 | locus YBL061C, strain skt5, hits give low values 0.993 | locus YBR009C, strain hhf1, hits give low values 1 | locus YBR021W, strain FUR4, hits give low values 1.01 | locus YBR023C, strain chs3, hits give low values 0.995 | locus YBR171W, strain sec66, hits give low values 1.01 | locus YBR229C, strain ROT2, hits give low values 1 | locus YBR231C, strain swc5, hits give low values 0.956 | locus YBR279W, strain paf1, hits give low values 0.984 | locus YCL011C, strain gbp2, hits give low values 1.01 | locus YCL016C, strain dcc1, hits give low values 1 | locus YCL029C, strain bik1, hits give low values 0.997 | locus YCL069W, strain vba3, hits give low values 1.02 | locus YCR088W, strain abp1, hits give low values 1.02 | locus YDL005C, strain med2, hits give low values 1 | locus YDL035C, strain GPR1, hits give low values 0.973 | locus YDL040C, strain nat1, hits give low values 1.04 | locus YDL074C, strain BRE1, hits give low values 0.852 | locus YDL101C, strain DUN1, hits give low values 0.908 | locus YDL185W, strain tfp1, hits give low values 0.961 | locus YDL192W, strain arf1, hits give low values 0.997 | locus YDR001C, strain nth1, hits give low values 1.02 | locus YDR069C, strain doa4, hits give low values 0.936 | locus YDR101C, strain arx1, hits give low values 1.07 | locus YDR137W, strain rgp1, hits give low values 1.05 | locus YDR159W, strain sac3, hits give low values 1.03 | locus YDR195W, strain ref2 1.02 | locus YDR297W, strain sur2, hits give low values 1.01 | locus YDR318W, strain mcm21, hits give low values 0.99 | locus YDR334W, strain swr1, hits give low values 0.991 | locus YDR335W, strain msn5, hits give low values 0.996 | locus YDR388W, hits give low values 0.998 | locus YDR392W, strain spt3, hits give low values 0.991 | locus YDR502C, strain sam2, hits give low values 1.01 | locus YEL003W, strain gim4, hits give low values 1.01 | locus YEL037C, strain rad23, hits give low values 1.02 | locus YEL061C, strain CIN8 (second series), hits give low values 1.02 | locus YEL061C, strain CIN8, hits give low values 0.964 | locus YER015W, strain faa2, hits give low values 0.983 | locus YER016W, strain bim1, hits give low values 1.02 | locus YER110C, hits give low values 0.999 | locus YER111C, strain swi4, hits give low values 0.961 | locus YER155C, strain BEM2 (second series), hits give low values 1.02 | locus YER155C, strain BEM2, hits give low values 1.02 | locus YER167W, strain BCK2, hits give low values 1.04 | locus YFR010W, strain ubp6, hits give low values 0.983 | locus YGL078C, strain dbp3, hits give low values 0.972 | locus YGL086W, strain mad1, hits give low values 0.966 | locus YGL173C, strain kem1, hits give low values 0.985 | locus YGL227W, strain vid30, hits give low values 1.01 | locus YGL240W, strain doc1, hits give low values 1.04 | locus YGL248W, strain PDE1, hits give low values 0.893 | locus YGL253W, strain hxk2, hits give low values 1.01 | locus YGR078C, strain PAC10, hits give low values 0.916 | locus YGR135W, strain pre9, hits give low values 0.946 | locus YGR252W, strain gcn5, hits give low values 0.992 | locus YHR013C, strain ard1, hits give low values 0.987 | locus YHR027C, strain rpn1, hits give low values 0.98 | locus YHR030C, strain SLT2, hits give low values 1 | locus YHR079C, strain IRE1 (second series), hits give low values 1.01 | locus YHR079C, strain IRE1, hits give low values 1.01 | locus YHR094C, strain hxt1, hits give low values 1.01 | locus YHR142W, strain chs7, hits give low values 0.99 | locus YHR200W, strain rpn10, hits give low values 0.976 | locus YIL066C, strain RNR3, hits give low values 0.939 | locus YIL073C, strain SPO22, hits give low values 0.683 | locus YIL125W, strain kgd1, hits give low values 1 | locus YIR030C, strain dcg1, hits give low values 1.01 | locus YJL092W, strain hpr5, hits give low values 1.02 | locus YJL095W, strain BCK1 (second series), hits give low values 1.01 | locus YJL095W, strain BCK1, hits give low values 0.811 and 0.994 | locus YJL115W, strain asf1, hits give low values 1 | locus YJL129C, strain trk1, hits give low values 1.07 | locus YJL134W, strain LCB3, hits give low values 0.992 | locus YJL154C, strain vps35, hits give low values 1.02 | locus YJL164C, strain tpk1, hits give low values 0.991 | locus YJL166W, strain qcr8, hits give low values 0.991 | locus YJL168C, strain set2, hits give low values 0.984 | locus YJR043C, strain POL32, hits give low values 0.95 | locus YJR066W, strain TOR1, hits give low values 0.913 | locus YKL009W, strain mrt4, hits give low values 1.06 | locus YKL068W, hits give low values 0.983 | locus YKL085W, strain MDH1 (second series), hits give low values 0.977 | locus YKL085W, strain MDH1, hits give low values 0.977 | locus YKL160W, strain elf1, hits give low values 0.983 | locus YKR001C, strain vps1, hits give low values 1.03 | locus YKR026C, strain gcn3, hits give low values 1.01 | locus YKR091W, strain srl3, hits give low values 1.02 | locus YLL001W, strain dnm1, hits give low values 1.01 | locus YLL026W, hits give low values 1.01 | locus YLL041C, strain sdh2, hits give low values 1.03 | locus YLR027C, strain aat2, hits give low values 0.984 | locus YLR039C, strain RIC1, hits give low values 0.916 | locus YLR058C, strain SHM2, hits give low values 0.916 | locus YLR102C, strain apc9, hits give low values 0.998 | locus YLR113W, strain HOG1, hits give low values 1.07 | locus YLR221C, strain rsa3, hits give low values 0.986 | locus YLR258W, strain gsy2, hits give low values 1.02 | locus YLR262C, strain YPT6 (second series), hits give low values 0.979 | locus YLR268W, strain sec22, hits give low values 1.04 | locus YLR320W, strain mms22, hits give low values 0.999 | locus YLR330W, strain CHS5, hits give low values 0.974 | locus YLR342W, strain FKS1, hits give low values 0.979 | locus YLR357W, strain rsc2, hits give low values 0.907 | locus YLR370C, strain arc18, hits give low values 0.987 | locus YLR371W, strain rom2, hits give low values 0.932 | locus YLR384C, strain iki3, hits give low values 1 | locus YLR418C, strain cdc73, hits give low values 0.963 | locus YML032C, strain rad52, hits give low values 1.07 | locus YML120C, strain ndi1, hits give low values 1.04 | locus YML124C, strain tub3, hits give low values 1.02 | locus YMR078C, strain ctf18, hits give low values 1.01 | locus YMR125W, strain sto1, hits give low values 1.05 | locus YMR129W, hits give low values 1.03 | locus YMR205C, strain PFK2, hits give low values 1.02 | locus YMR223W, strain ubp8, hits give low values 0.977 | locus YMR231W, strain pep5, hits give low values 0.995 | locus YMR307W, strain GAS1, hits give low values 0.784 | locus YNL067W, strain RPL9B, hits give low values 0.931 | locus YNL071W, strain lat1, hits give low values 1.01 | locus YNL153C, strain GIM3, hits give low values 0.908 | locus YNL183C, strain NPR1, hits give low values 0.907 | locus YNL209W, strain ssb2, hits give low values 0.958 | locus YNL233W, strain BNI4, hits give low values 0.911 | locus YNL248C, strain rpa49, hits give low values 0.995 | locus YNL250W, strain rad50, hits give low values 0.952 | locus YNL271C, strain bni1, hits give low values 0.988 | locus YNL298W, strain CLA4, hits give low values 0.991 | locus YNL307C, strain MCK1, hits give low values 0.996 | locus YNL322C, strain KRE1 (second series), hits give low values 1.01 | locus YNR049C, strain mso1, hits give low values 1.02 | locus YNR052C, strain pop2, hits give low values 0.954 | locus YOL006C, strain TOP1, hits give low values 0.585 | locus YOL012C, strain htz1 0.422 | locus YOL147C, strain pex11, hits give low values 1.01 | locus YOR001W, strain rrp6, hits give low values 0.991 | locus YOR061W, strain CKA2, hits give low values 0.945 | locus YOR069W, strain VPS5, hits give low values 0.953 | locus YOR070C, strain gyp1, hits give low values 0.965 | locus YOR080W, strain dia2, hits give low values 1.01 | locus YOR083W, strain WHI5, hits give low values 0.971 | locus YOR106W, strain vam3, hits give low values 0.985 | locus YOR136W, strain idh2, hits give low values 1.02 | locus YOR144C, strain elg1, hits give low values 1.01 | locus YOR184W, strain ser1, hits give low values 1.09 | locus YOR231W, strain MKK1, hits give low values 1.01 | locus YOR265W, strain rbl2, hits give low values 1 | locus YOR270C, strain vph1, hits give low values 1.05 | locus YOR290C, strain snf2, hits give low values 0.997 | locus YOR316C, strain cot1, hits give low values 0.996 | locus YPL051W, strain arl3, hits give low values 0.929 | locus YPL078C, strain atp4, hits give low values 1.02 | locus YPL106C, strain sse1, hits give low values 0.957 | locus YPL240C, strain hsp82, hits give low values 1.02 | locus YPL256C, strain CLN2, hits give low values 1.02 | locus YPR119W, strain clb2, hits give low values 1.01 | locus YPR141C, strain kar3, hits give low values 0.982 | locus YPR163C, strain tif3, hits give low values 1.01 | locus YPR167C, strain met16, hits give low values 1.01 | strain wtn01, hits give low values 1.02
